Experimental findings from PMC5540273 (PLoS ONE, 2017) are described below.

For test [1], the system named is LTK. As to conditions: n = 1.
The subject of test [2] is LYN. As to conditions: concentration: 1 μM, replicates: in singlicate, n = 1.
Test [3] has as its system T1, LZK.
T1 construct: gene MAP3K13
To be noted: concentration: 1 μM, replicates: in singlicate, n = 1.

For test [4], the system named is MAK. To be noted: concentration: 1 μM, replicates: in singlicate, n = 1.
Test [5] has as its system MAP3K15. To be noted: concentration: 1 μM, replicates: in singlicate, n = 1.
In test [6] the test system is MAP3K1. As to conditions: concentration: 1 μM, replicates: in singlicate, n = 1.
Test [7] deals with MAP3K2. As to conditions: concentration: 1 μM, replicates: in singlicate, n = 1.
Test [8] deals with MAP3K3. To be noted: concentration: 1 μM, replicates: in singlicate, n = 1.
Test [9] has as its system MAP3K4. As to conditions: concentration: 1 μM, replicates: in singlicate, n = 1.
The subject of test [10] is MAP4K2. As to conditions: concentration: 1 μM, replicates: in singlicate, n = 1.
Setting [11] is: concentration: 1 μM, replicates: in singlicate.
Setting [12] is: concentration: 1 μM, replicates: in singlicate, 1 µM.

Structures are written as SMILES. Values joined by “and” are separate entries in the source; they are usually repeats but may differ in a detail not shown here. Identical values can stand only once. Like-named read-outs stand apart in the source and are kept apart here.
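Further: KINOMEscan kinase panel screen.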

As to `Fc1ccc(-c2nn3c(OCC(F)(F)F)cccc3c2-c2ccncc2)cc1` [GW514784], the “%Inh” value in [1] (setting [11]) is on record as 0%; in test [2] it was 0%; in test [3], 37%; in test [4], 31%; in test [5], 0%; in test [6], 0%. The “%Inh” value in test [7], in [8], in test [9] and in [10] was 0% in each case.

For the molecule `O=C(c1ccc(-c2cc(-c3c[nH]nc3-c3ccccn3)ccn2)cc1)N1CCOCC1` [GW812171], the “%Inh” value in [1] (setting [11]) worked out at 4%; in test [2], 0%; in test [3] it was 0%; in test [4], 0%; in test [5], 0%; in test [6], 0%. Moreover, the “%Inh” value is given as 22% in [7], 0% in [8], 9% in test [9] and 0% in [10].

In the case of `COc1ccc(Nc2ncc(C#N)c(Nc3ccccc3C(N)=O)n2)cc1N1CCN(C)CC1.Cl` [GSK1558669], the “%Inh” value is 89% in [1] (setting [11]); 93.9% in test [2]; 97.5% in test [3]; 66% in test [4]; 73% in test [5]; 38% in test [6]. Besides, the “%Inh” value in test [7] is 99.2%; in [8], 99.8%; in test [9] it was 99.9%; in test [10], 98.8%.

As to `CCn1cnc2c(N)ncnc21` [GW345098], the “%Inh” value is 16% in test [1] (setting [11]); 0% in test [2]; 3% in test [3]; 0% in [4]; 6% in test [5]; 18% in test [6]. Moreover, the “%Inh” value was found to be 9% in [7], 20% in test [8], 11% in test [9] and 19% in test [10].

Turning to `CC(=O)Nc1ccc(COc2ccc(Nc3ccnc4cc(-c5ccccn5)ccc34)cc2)cc1.Cl` [GW440148], the “%Inh” value in test [1] (setting [11]) is listed as 7%; in [2], 1%; in test [3] it was 3%; in test [4] it was 43%; in [5] it was 2%; in test [6], 11%. The “%Inh” value in [7], in test [8], in test [9] and in test [10] was 0% throughout.

With `O=c1cc(N2CCOCC2)nc2n(Cc3cccc(Cl)c3Cl)c(C3CC3)nn12` [GSK2358994], the “%Inh” value in test [1] (1 µM) was found to be 0%; in test [2], 0%; in test [3], 0%; in [4] it was 0%; in [5] it was 0%; in test [6] it was 14%. Besides, the “%Inh” value in test [7] came out at 0%; in test [8] it was 0%; in test [9], 19%; in test [10] it was 11%.

With `COc1ccc(CNC(=O)NC2CCN(c3ccnc(Nc4ccc(OC)cc4)n3)C2)cc1` (centres unmarked) [GSK1379727], the “%Inh” value in [1] (setting [11]) was 0%; in test [2], 0%; in [3], 0%; in test [4], 7%; in test [5], 0%; in [6], 0%. The “%Inh” value came to 0% in [7], 0% in test [8], 10% in test [9] and 0% in [10].

With `Fc1ccc(-c2ncn(CCCN3CCOCC3)c2-c2ccccn2)cc1` [SB-211742], the “%Inh” value is recorded as 11% in test [1] (setting [11]); 0% in test [2]; 0% in test [3]; 0% in [4]; 0% in [5]; 0% in test [6]. In addition, the “%Inh” value in test [7] is 0%; in test [8] it was 0%; in [9], 18%; in test [10], 0%.

Take `N#Cc1ccc(-c2cc(-c3c[nH]nc3-c3ccccn3)ccn2)cc1` [GW693028]: the “%Inh” value in [1] (setting [11]) came to 0%; in test [2], 0%; in [3], 0%; in [4], 21%; in test [5] it was 0%; in test [6], 6%. The “%Inh” value worked out at 0% in test [7], 0% in test [8], 24% in [9] and 0% in test [10].

Regarding `Cc1ccc(C(=O)NCC(N)=O)cc1-n1c(C)cc(OCc2ccc(F)cc2F)c(Br)c1=O`, the “%Inh” value in test [1] (setting [11]) is given as 27%; in test [2] it was 18%; in test [3], 0%; in test [4], 11%; in [5], 0%; in [6], 0%. The “%Inh” value in test [7] came to 0%; in [8], 0%; in test [9], 22%; in test [10], 0%.

Turning to `COc1ccc(Nc2nccc(N3CCC(NC(=O)Nc4cccc(C(C)=O)c4)C3)n2)cc1` (centres unmarked) [GSK1379731], the “%Inh” value in test [1] (setting [11]) is 0%; in [2], 0%; in test [3], 0%; in test [4], 29%; in test [5] it was 0%; in test [6], 14%. Also, the “%Inh” value is reported as 4% in test [7], 0% in test [8], 19% in test [9] and 0% in test [10].

Consider `NCCNS(=O)(=O)c1ccc(-c2ccnc3[nH]ccc23)cc1` [GSK977617], for which the “%Inh” value in [1] (setting [12]) is 37% and 0%; in [2], 0%; in test [3] (1 µM), 22% and 3%; in test [4], 0%; in [5] (1 µM) it was 4% and 0%; in test [6] (1 µM) it was 8% and 11%. The “%Inh” value was 83% and 72% in test [7] (1 µM); 63% and 56% in test [8] (1 µM); 0% and 21% in [9] (1 µM); 47% and 38% in [10] (1 µM).

Regarding `c1ccc(-c2cc(-c3c[nH]nc3-c3ccccn3)ccn2)cc1` [GW576604], the “%Inh” value in test [1] (setting [11]) is on record as 19%; in test [2] it was 0%; in test [3] it was 10%; in [4], 0%; in [5], 0%; in [6], 0%. Further, the “%Inh” value in test [7], in test [8], in test [9] and in test [10] was 0% throughout.

On to `Cl.Nc1ncnc2occ(-c3ccc(NC(=O)Nc4cc(C(F)(F)F)ccc4F)cc3)c12` [SB-707548], for which the “%Inh” value in [1] (setting [11]) is given as 97.2%; in [2], 75%; in test [3] it was 40%; in test [4] it was 6%; in [5] it was 5%; in [6], 34%. Also, the “%Inh” value is given as 8% in test [7], 17% in [8], 25% in test [9] and 62% in test [10].

For `O=C(Nc1cccc(-c2nn3ncccc3c2-c2ccnc(Nc3cccc(C(F)(F)F)c3)n2)c1)c1c(F)cccc1F` [GSK299495], the “%Inh” value in [1] (setting [11]) worked out at 3%; in [2], 87%; in test [3], 12%; in [4] it was 0%; in [5] it was 0%; in test [6] it was 15%. Besides, the “%Inh” value in [7] came to 24%; in test [8], 0%; in test [9], 33%; in test [10], 0%.

`Cl.Cl.Cl.Fc1ccc(-c2ncn(C3CCNCC3)c2-c2ccnc(Nc3ccccc3)n2)cc1` [SB-238039]: the “%Inh” value in test [1] (setting [12]) was 27% and 37%; in test [2] (1 µM), 42% and 15%; in [3] (1 µM), 0% and 7%; in [4] (1 µM), 3% and 41%; in test [5] (1 µM), 0% and 4%; in test [6], 0%. In addition, the “%Inh” value in [7] (1 µM) is 63% and 27%; in test [8] (1 µM), 69% and 98.9%; in test [9] (1 µM), 2% and 0%; in [10] (1 µM), 36% and 7%.

For `CCc1nc(-c2cccc(C)c2)c(-c2ccnc(NCc3ccccc3)c2)s1`, the “%Inh” value was determined as 0% in test [1] (setting [11]); 8% in test [2]; 0% in test [3]; 26% in test [4]; 3% in test [5]; 0% in [6]. The “%Inh” value came to 0% in test [7], 0% in test [8], 0% in [9] and 3% in test [10].
